Screens as filed in PubChem BioAssay.
Rows were chosen to be rich in hits. Some 11% of all compounds tested hit in one or more screens of this group.
PNC assembly inh = blocks assembly of the perinucleolar compartment; PC3M PTB-GFP, PNC prevalence imaging, 16 h; active compounds read low; activity change (PNC), negative = inhibition, % at 10 µM; actives 3.1% (n = 140,000); AID 2417;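 active = readout at or below -70, meaning at least 70% loss of cells showing the perinucleolar compartment, a nuclear body marking cancer cells; inconclusive = readout between -30 and a set limit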;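 also: plate controls were DMSO wells for no effect and camptothecin positive control wells for full effect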
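Compounds are pinned in duplicate onto adhered PC3M cells stably expressing GFP-tagged PTB and incubated 16 h at 37 C. Cells are then fixed, nuclei stained with Hoechst, and PNC-positive cells counted.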
IMPase Li cell = IMPase inhibition in cells with lithium potentiation; CHO-M1 cells, IP1 TR-FRET (IP-One), carbachol + lithium; Potency, µM (top dose mostly 59.4 µM), for the others: top-dose activity, negative = IMPase inhibition, usual class: inhibitors; actives 0.35% (n = 210,000); active = well fitted inhibition curve with a large enough effect; inconclusive = small, poorly fitted or top-dose-only effect; inactive = no such curve, though single readings can be large or run the other way;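 also: IP1 builds up when IMPase is blocked and the TR-FRET signal falls; potency is read from the fitted curve at half-maximal effect; plate controls were basal vehicle for no effect and high inhibitor control for full effect; nearly all actives have a fitted effect of over 50% in size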
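CHO cells stably expressing M1 receptor (2000/well, cultured 16–30 h) treated 30 min at 37C with compound plus low lithium. Cytosolic IP1 by TR-FRET (665/620 ratio and 620 channel) after 10 min lysis; AC50 by Hill fit.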
HPGD block = blocks human HPGD enzyme activity; P15428; purified HPGD, NADH fluorescence kinetic, PGE2 substrate; Potency, µM, for the others: top-dose activity change, negative = inhibition, hits mostly inhibitors; actives 4.3% (n = 150,000); AID 894; also: potency is read from the fitted curve at half-maximal effect
Target sequence (P15428 whole entry, looked up): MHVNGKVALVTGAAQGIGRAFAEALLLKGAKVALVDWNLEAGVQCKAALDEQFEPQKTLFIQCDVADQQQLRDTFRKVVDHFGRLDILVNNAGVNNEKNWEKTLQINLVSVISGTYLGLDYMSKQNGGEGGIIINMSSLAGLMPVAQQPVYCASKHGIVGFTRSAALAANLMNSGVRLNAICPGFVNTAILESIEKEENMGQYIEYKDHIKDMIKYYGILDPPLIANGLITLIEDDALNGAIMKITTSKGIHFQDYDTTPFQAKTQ
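NADH formation kinetics: reaction with 30 uM PGE2 and 1 mM NAD+ (final), 20 nM enzyme, Tris-HCl pH 8 with Tween 20, after 15 min compound preincubation at room temperature. Fluorescence change, last versus first of five reads.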
ALDH1A1 inh = inhibitors of human aldehyde dehydrogenase 1A1. Purified ALDH1A1, NADH fluorescence, propionaldehyde substrate. Potency, µM (doses to about 75.3 µM), for inactives: top-dose activity, negative = inhibition, most hits filed as inhibitors. actives 7.3% (n = 220,000). AID 1030;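 also: potency is read from the fitted curve at half-maximal effect; plate controls were no enzyme wells and a reference inhibitor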
Target sequence (P00352 whole entry, looked up): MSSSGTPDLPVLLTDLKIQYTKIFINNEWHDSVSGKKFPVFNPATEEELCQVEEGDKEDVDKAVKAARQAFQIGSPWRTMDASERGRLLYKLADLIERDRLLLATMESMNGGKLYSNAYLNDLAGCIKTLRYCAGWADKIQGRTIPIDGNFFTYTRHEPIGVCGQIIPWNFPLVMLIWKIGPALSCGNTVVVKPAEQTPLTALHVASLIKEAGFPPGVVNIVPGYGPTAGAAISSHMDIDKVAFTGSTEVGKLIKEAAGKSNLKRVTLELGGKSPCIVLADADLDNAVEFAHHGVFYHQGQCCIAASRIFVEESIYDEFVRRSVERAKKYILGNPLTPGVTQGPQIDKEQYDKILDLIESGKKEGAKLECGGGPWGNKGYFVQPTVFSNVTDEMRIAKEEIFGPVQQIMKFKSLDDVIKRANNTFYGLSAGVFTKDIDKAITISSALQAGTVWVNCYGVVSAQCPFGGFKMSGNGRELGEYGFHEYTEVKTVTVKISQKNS
IMPase inh = membrane-permeable compound that blocks inositol monophosphatase. CHO-M1 cells, IP1 accumulation, HTRF TR-FRET ratio. inhibition (IP1 accumulation), % at 46.1 µM. 120,000 tested, under 10 active; active = well fitted curve in the direction sought with a large enough effect in the signal ratio, not every such curve was filed as active; inconclusive = small, poorly fitted or top-dose-only effect, or a change in a side signal; inactive = no such curve, though single readings can be large or run the other way; the % refers to the signal ratio;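 also: cells stimulated with carbachol in lithium chloride buffer; plate controls were DMSO basal wells for no effect and reference inhibitor wells for full effect; higher means more IMPase inhibition seen as more IP1 and lower FRET ratio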
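Elevated IP1 in lysates lowers TR-FRET signal (665/620 ratio and 620 channel reported). Cells were CHO-M1, given carbachol (50 uM as added) plus 50mM LiCl, pH 7.4, 30 min, 37C; compounds titrated up to 46 uM; AC50 by Hill equation.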
Active calls of the source: *; ? = inconclusive; / = no result given; [ ] = remark or other dose. Unless noted, calls follow the shape of the dose curve; as a rule, active = well fitted inhibition curve with a large enough effect (not every such curve was filed as active); inconclusive = small, poorly fitted or top-dose-only effect, or another doubt; inactive = no such curve, though single readings can be large or run the other way. Unless noted, % is scaled to controls: 0 for no effect and ±100 for the full control effect.

SMILES | PNC assembly inh | IMPase Li cell | HPGD block | ALDH1A1 inh | IMPase inh
C=C1C2(C(=O)NCc3ccco3)CCC(C2)C1(C)C (stereo not given) | ? | 5% | 25µM* | -6% | 5
COc1ccc(C(=O)NC2CCCCCC2)cc1S(=O)(=O)N1CCCc2ccccc21 | 13 | 10%[38.3 µM] | -7% | ? | -1
CC(C)(C)NC(=S)NNC(=O)c1ccncc1 | -114* | 5% | 13µM* | 9% | /
c1ccc(Cc2nnc(N3CCOCC3)c3ccccc23)cc1 | ? | 14%[38.3 µM] | 25µM* | -4% | -14
CCc1cccc(C)c1NC(=S)NCC1CCN(c2ccc(OC)cc2)C1 (stereo not given) | / | 24% | / | 10µM* | /
O=c1c2c(-c3ccc([N+](=O)[O-])cc3)csc2nc2n1CCC2 | -18 | 24% | 22µM* | 7.1µM* | 8
Cc1cc(Nc2ccccc2F)n2nc(C)nc2n1 | -15 | 8% | -16% | 4% | /
CCNc1ncc2ncc(=O)n(Cc3ccc(F)cc3)c2n1 | / | 9% | / | ? | /
CCCCCn1cnc2sc(CC)cc2c1=O | 12 | 12% | -27% | -2% | /
CC(C)(C)C1CCC(=NNC(=O)c2ccccc2-n2cccc2)CC1 (stereo not given) | 16 | 3% | -14% | 5µM* | 11
CCCC1CC(C)(C(=O)CSc2n[nH]c(-c3ccccc3)n2)OC1=O (stereo not given) | -8 | 21%[38.3 µM] | -30% | 10µM* | -6
COc1ccc(C(C[N+](=O)[O-])c2c(C)cc3ccccn23)cc1 (stereo not given) | / | 12% | / | ? | /
Cc1ccc(C)c(S(=O)(=O)N2CCCOC2CNC(=O)C(=O)NCc2ccncc2)c1 (stereo not given) | / | -2% | / | 3% | /
CN(C)c1ccc(/C=C2\CCC/C(=C\c3ccccc3)C2=O)cc1 | -24 | 2% | -11% | 13µM* | -11
Cc1ccc2c(c1)N(CCC(=O)NCc1ccccn1)C(=O)CO2 | -2 | 8% | -6% | 22µM* | 9
Cc1ccc(-c2cc(C(F)F)n3ncc(C(=O)N4CCN5CCCC5C4)c3n2)cc1 (stereo not given) | -4 | 25%[38.3 µM] | ? | ? | 21
COc1ccc(CC(N)C(=O)N[C@H]2[C@@H](O)[C@H](n3cnc4c(N(C)C)ncnc43)O[C@@H]2CO)cc1 (stereo not given in full) | / | -5% | -5% | -5% | /
CSc1ncccc1C(=O)OCc1ccccc1Cl | / | 35% | / | ? | /
COc1ccc(C2C3=C(CC(C)(C)CC3=O)Nc3c2c(=O)[nH]c(=O)n3Cc2ccccc2)cc1OC (stereo not given) | -85* | -1% | ? | -6% | 4
COc1ccc(CCN(C)CCCOc2ccc(S(=O)(=O)c3[nH]c4ccccc4c3C(C)C)cc2)cc1OC | / | 28% | -12% | -15% | 4
N#CC1=C(S)N(c2ccccc2)C(c2ccc(-c3cccc(Cl)c3)o2)NC1=O (stereo not given) | ? | -8% | 32µM* | ? | /
O=c1c2ccccc2c2ccccc2c(=O)n1-c1cc2c3ccccc3ccc2c2ccccc12 | / | -2% | -6% | 0%[13.5 µM] | /
O=c1c(/C=N/OCc2ccc(Cl)cc2Cl)c[nH]n1-c1cccc(Cl)n1 | / | 6% | / | 4% | /
Cc1ccc(C(=O)CSc2nnc(-c3ccccc3N)n2C)cc1 | -17 | -2%[38.3 µM] | -22% | 11µM* | -9
O=C(c1ccccc1)C1C(=O)c2ccccc2C1=O | -29 | 1%[38.3 µM] | -6% | -6% | 7
SMILES | PNC assembly inh | IMPase Li cell | HPGD block | ALDH1A1 inh | IMPase inh
CCCNC(=O)c1ccc2c(c1)N=C(CCC)c1ccccc1S2 | / | / | / | / | 6
Cc1cc(NC(=O)CCS(=O)(=O)c2cc(Br)cc3c2N(C(=O)C2CC2)CC3)ccc1Br | / | / | / | / | 4
O=C(O)C(Cc1ccccc1)N1C(=O)/C(=C/c2cccc3ccccc23)SC1=S (stereo not given) | 45 | 18% | 14µM* | ? | 5
O=S(=O)(NCc1cccs1)c1cccc(S(=O)(=O)N2CCCCC2)c1 | 7 | 0%[38.3 µM] | -16% | 8.9µM* | -2
COc1ccc2c(c1)O[C@@H](c1cccc(C(F)(F)F)c1)[C@H](OC(=O)NCc1ccc3c(c1)OCO3)C2=O | / | 18% | -6% | -8% | /
O=P(O)(CCc1ccccc1)CN1CCCCC1 | -82* | 16%[38.3 µM] | -11% | 0% | -1
CN1CCN(c2ccc(S(=O)(=O)N3CCCCC3)cn2)CC1 | -83* | 30%[38.3 µM] | -2% | 6% | 2
Cc1cc(C(C)(C)C)cc(S(=O)(=O)NCC(=O)O)c1C | -2 | 30%[38.3 µM] | 0% | 8.9µM* | 3
Cc1ccccc1-n1c(-c2ccco2)n[nH]c1=S | -114* | -10% | ? | ? | /
COc1ccc(CCn2c(SCC(=O)Nc3cc(C)on3)nc3ccsc3c2=O)cc1OC | ? | 11µM* | -7% | -10% | ?
CN(C(=O)Cn1cc(S(=O)(=O)N2CCN(c3ccccc3F)CC2)c2ccccc2c1=O)c1ccc(Cl)cc1 | / | / | / | / | 7
OC(CN1CCNCC1)Cn1c2ccc(Br)cc2c2cc(Br)ccc21 (stereo not given) | / | 8% | -9% | 9% | /
Cc1ccc(OCC(=O)Nc2sc3c(c2C(N)=O)CCCC3)c(C(C)(C)C)c1 | / | / | / | / | 11
O=C(NC(=S)NC1CCSC1=O)c1ccccc1 (stereo not given) | 12 | -5% | -7% | 2% | /
CN(C)S(=O)(=O)c1ccc(NC(=O)/C=C/c2ccccc2Cl)cc1 | 68 | -6% | -9% | ? | ?
O=S(=O)(c1cc(Cl)ccc1Cl)N1CCCCC1 | ? | 0%[38.3 µM] | -15% | 0% | 9
COc1cc([C@@H]2c3cc4c(cc3C(OC3OC5COC(C)OC5C(O)C3O)C3COC(=O)[C@@H]32)OCO4)cc(OC)c1O (stereo not given in full) | / | 9% | -5% | 4% | /
O=C(CSc1ccccn1)N1CCc2ccccc21 | / | 2% | / | ? | /
CCc1ccc2nc3n[nH]c(N)c3cc2c1 | -8 | 37%[38.3 µM] | 28µM* | ? | 9
CC(=O)c1ccc(Oc2cnccn2)cc1 | / | -1% | / | 4% | /
Cc1ccccc1CSCC(=O)NC1CCCC1 | -28 | 27%[38.3 µM] | 18µM* | 8% | 2
OC(c1ccc(OCc2ccccc2)cc1)c1nnc(-c2ccccc2)o1 (stereo not given) | -23 | 24%[38.3 µM] | 20µM* | -2% | 6
CCc1ccccc1NS(=O)(=O)c1ccc2[nH]cc(C(=O)NC3CCCC3)c(=O)c2c1 | 21 | 19% | -28% | 20µM* | /
CCn1c(SCC(=O)N2CCOCC2)nc(O)cc1=O | 25 | -4%[38.3 µM] | -28% | 6% | 3
Cc1cc(C)nc(NC(=O)C(c2ccccc2)c2ccccc2)c1 | 35 | 13% | -1% | 14µM* | /
Cc1ccc(NC(=O)Cn2c(=S)[nH]c3ccccc32)cc1 | / | 0% | / | 10µM* | /
COc1ccc(NC(=O)CSc2nc(-c3ccc(OC)cc3)cc(=O)[nH]2)cc1 | / | / | / | / | -16
O=C(Nc1ccccc1)C1=C[C@@H](c2ccc(Br)cc2)C[C@@H](OCCCCO)O1 | / | 15% | / | 7.9µM* | /
